# Screening results (PubChem BioAssay)
# Shown are actives, neighbours in structure and some others; about 6.5% of the full set was active somewhere.
# VACV mCherry inh = vaccinia inhibition (mCherry reporter); AID 720579; Potency, µM (series often up to 36.5 µM), without a hit: at the highest dose activity change, negative = inhibition, hits mostly inhibitors; Vaccinia virus mCherry reporter infection, fluorescence; actives 0.63% (n = 310,000); calls by dose curve; tested in A549 cells; also: potency is read from the fitted curve at half-maximal effect; nearly all actives have a fitted effect of over 35% in size
# Lassa entry inh = Lassa virus entry inhibition; actives 1.2% (n = 300,000); Lassa virus pseudotype entry inhibition, cell reporter; Potency, µM (highest dose often 37.9 µM), for inactives: top-dose activity change, negative = inhibition, usual class: inhibitors; AID 540256; calls by dose curve; tested in HEK293 cells; also: potency is read from the fitted curve at half-maximal effect; nearly all actives have a fitted effect of over 50% in size
# Vaccinia Venus = vaccinia inhibition (Venus reporter); Potency, µM (top dose mostly 36.5 µM), for the others: at the top dose activity change, negative = inhibition, usual class: inhibitors; actives 0.46% (n = 330,000); Vaccinia virus Venus reporter expression, fluorescence; AID 720580; calls by dose curve; tested in A549 cells; also: potency is read from the fitted curve at half-maximal effect; nearly all actives have a fitted effect of over 30% in size
# HCMV antiviral = inhibitors of human cytomegalovirus. HFF cells, HCMV-luciferase reporter, 72 h; active compounds read low. activity change, negative = inhibition, % at 57.5 µM. actives 4.5% (n = 410,000). AID 1259415; in the data active = activity change below about -60%; inconclusive = no clear call, values can overlap the other calls; inactive = above about -39%
#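 Two-dose cell screen: HFF monolayers treated with compounds and infected with luciferase-expressing HCMV at 1 PFU/cell, 72 h at 37C, then lysed for luciferase measurement.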
# FMDV antiviral = foot and mouth disease virus antiviral activity; FMDV antiviral cell-based qHTS; Potency, µM (top dose mostly 57.9 µM), inactives show at the highest dose activity change, negative = inhibition, hits mostly inhibitors; actives 1.2% (n = 410,000); AID 1159524; calls by dose curve; tested in HEK293T cells; also: read-out not given here; potency is read from the fitted curve at half-maximal effect; nearly all actives have a fitted effect of over 45% in size
# MARV entry inh = Marburg virus entry inhibition; Potency, µM (series often up to 37.8 µM), for inactives: top-dose activity change, negative = inhibition, hits mostly inhibitors; actives 1.8% (n = 300,000); AID 540276; Marburg virus pseudotyped entry inhibition, cell reporter; calls by dose curve; tested in HEK293 cells; also: potency is read from the fitted curve at half-maximal effect
# The depositor's hits bear a star; i = inactive; ? = inconclusive; . = not tested or not shown; + = active, no number; [ ] = remark or other dose. % is scaled to controls: 0 for no effect and ±100 for the full control effect.
SMILES,VACV mCherry inh,Lassa entry inh,Vaccinia Venus,HCMV antiviral,FMDV antiviral,MARV entry inh
COc1cccc(CNC(=O)c2ccc3c(c2)c(C)c(C)n3Cc2ccccc2)c1OC,-12.3%,?,-4.8%,?,-5.2%,.
Cc1ccccc1OCC(=O)Nc1ccc(C(=O)OCc2cc(=O)n3c(C)csc3n2)cc1,i,10.9%[46.1 µM],0.5%,-86.7*,4.4%,.
COc1ccc(-c2nc(CN3CCN(c4cc(C)nc(C)c4)CC3)c(C)o2)c2ccccc12,?,11.2µM*,11.2µM*,?,-8.4%,?
Cc1nn(-c2ccc(NC(=O)c3ccncc3)cc2)c(C)c1Cl,-11.8%,?,-14.0%,-90.7*,17.8µM*,?
N#CC1(C#N)CC(C=O)=C(N)C1(C#N)CC(=O)C12CC3CC(CC(C3)C1)C2 (configuration not stated),i,?,-2.2%,-1.8,22.4µM*,?
CCOc1cc(C2Nc3ccccc3C(=O)N2Cc2ccco2)ccc1OCc1ccccc1Cl (configuration not stated),17.8%,.,-3.0%,.,.,.
CC(C)N1CCc2c(sc(NC(=O)c3cc4cc([N+](=O)[O-])ccc4s3)c2C(N)=O)C1,?,.,-9.6%,-94.7*,-21.7%,.
Cc1ccc(CNS(=O)(=O)c2cc(C(=O)Nc3ccc(C(C)C)cc3)ccc2F)cc1,-17.4%,-18.5%[46.1 µM],-28.4%,-5.0,-16.7%,.
CCOc1ccc(-c2nonc2NC(=O)c2oc3cc(Br)ccc3c2C)cc1,?,-0.4%[46.1 µM],?,?,-26.2%,-6.3%[46.1 µM]
COc1ccc(-c2noc(N3CCC(C(=O)N4CCN(c5ccccc5OC)CC4)CC3)n2)cc1,-3.0%[7.34 µM],?,-18.1%[7.34 µM],-76.6*,0.0%,.
CCN(CC)c1cc(C)c2cc(NC(=O)/C=C/c3ccc(C)cc3)ccc2n1,-10.5%,3.2%[46.1 µM],-11.5%,-10.5,0.0%,?
Cc1cc(C)nc(N/C(=N\S(=O)(=O)Cc2ccccc2)Nc2ccccc2Br)n1,?,4.11µM*,1.6%,?,37.0%,2.82µM*
CCN(CC)S(=O)(=O)c1ccc(C(=O)Nc2cccc(C)c2)cc1,i,?,-28.6%,-26.3,.,3.9%
COc1ccc(-c2nc3sc(CCNC(=O)c4cc(Cl)ccc4OC)c(C)n3n2)cc1,-0.7%,?,-7.1%,93.6,17.7%,.
[O-]/[N+](=C/c1ccc(F)cc1)c1ccccc1,.,-12.9%,.,-79.9*,0.0%,2.9%
O=C(NC1C=CS(=O)(=O)C1)c1sc2ccccc2c1Cl (configuration not stated),10µM*,?,?,-84.3*,.,20.6µM*
CCOC(=O)c1cc(NC(=O)c2ccc(C)cc2)c(=O)n2c1oc1ccccc12,-1.5%,7.8%[46.1 µM],-2.0%,-4.8,-1.4%,-3.7%[46.1 µM]
CCC1C(=O)NCCN1Cc1ccc2c(c1)CN(Cc1cccc(OC)c1OC)CCO2 (configuration not stated),-4.7%,.,-4.5%,.,2.7%,.
CCc1cccc(CC)c1NC(=O)c1c(C)oc2ccc(O)c(CN3CCCC3)c12,-6.8%,-22.3%[46.1 µM],1.0%,-4.4,-14.4%,?
Nc1c(C(=O)CSc2nc3ccccc3o2)c(=O)[nH]c(=O)n1C1CC1,.,.,.,+,1.5%,.
COC[C@H]1CCCN1c1ccc2c(c1)O[C@H](COCc1ccccc1)CN([C@@H](C)c1ccccc1)S2(=O)=O,4.0%,.,9.3%,2.3,-12.0%,.
O=C(Nc1cccc(S(=O)(=O)c2cccc(NC(=O)c3ccco3)c2)c1)c1ccco1,7.5%,?,-14.3%,-69.1*,35.5µM*,?
CN1CCc2nc(SCc3ccc(Cl)cc3)c(C#N)c(-c3cccs3)c2C1,-18.1%,-0.3%,-7.9%,-108.8*,-11.1%,-16.1%
CC(=O)NC(CC(C)C)C(=O)NC(Cc1ccccc1)C(N)=O (configuration not stated),.,0.8%,.,.,31.6%,?
CCCCc1cc(=O)oc2c(CN(C)C)c(O)ccc12,-15.1%,-0.9%,-10.8%,47.8,15.4%,-32.6%
SMILES,VACV mCherry inh,Lassa entry inh,Vaccinia Venus,HCMV antiviral,FMDV antiviral,MARV entry inh
CNC(=O)[C@@H]1C[C@H](Sc2nc3ccccc3[nH]2)CN1Cc1cccc(C(F)(F)F)c1,-9.2%,.,-6.1%,.,-9.5%,.
COC(=O)c1ccc(NC(=O)C(=O)NCC(c2cccnc2)N2CCc3ccccc32)cc1 (configuration not stated),-14.7%,-14.4%[46.1 µM],-12.2%,10.8,11.2µM*,.
CCOc1ccc(NC(=O)Cn2c(=O)n(CCCCC(=O)NCc3ccc4c(c3)OCO4)c(=O)c3ccccc32)cc1,?,?,?,-76.4*,?,-12.3%[46.1 µM]
Fc1ccc(-c2csc(N3CCOCC3)n2)cc1,?,5.4%[46.1 µM],-1.3%,37.5,18.0%,?
O=C(NNC(=O)c1ccccc1OCc1ccc(F)cc1)c1ccccc1O,?,?,?,-94.8*,-21.8%,?
CSc1ccc(C(=S)N2CCN(Cc3ccccc3)CC2)cc1,.,16.4µM*,.,-19.7,-11.3%,-5.4%
CCc1ccc(N/C(SCc2ccccc2C)=C(/C#N)C(=O)NCc2ccco2)cc1,.,8.2µM*,.,-19.8,-10.0%,?
